# Reference: PubChem BioAssay AID588342 (National Center for Advancing Translational Sciences (NCATS), 2011)
# The campaign covered roughly 360,000 compounds. About 25,000 (6.9%) were called active. Where a call stands in place of a potency, no number is given. Another 9% or so got no clear call; they are omitted. This is one part of a sample in which actives are shown more often than they occur. The call rests on the fitted dose curve; in most records, active means well fitted inhibition curve with a large enough effect; inconclusive means small, poorly fitted or top-dose-only effect; inactive means flat fitted curve, though single readings scatter.
# Target: Luciferin 4-monooxygenase (Photinus pyralis) (UniProt P08659)
# Sequence (P08659 whole entry, looked up): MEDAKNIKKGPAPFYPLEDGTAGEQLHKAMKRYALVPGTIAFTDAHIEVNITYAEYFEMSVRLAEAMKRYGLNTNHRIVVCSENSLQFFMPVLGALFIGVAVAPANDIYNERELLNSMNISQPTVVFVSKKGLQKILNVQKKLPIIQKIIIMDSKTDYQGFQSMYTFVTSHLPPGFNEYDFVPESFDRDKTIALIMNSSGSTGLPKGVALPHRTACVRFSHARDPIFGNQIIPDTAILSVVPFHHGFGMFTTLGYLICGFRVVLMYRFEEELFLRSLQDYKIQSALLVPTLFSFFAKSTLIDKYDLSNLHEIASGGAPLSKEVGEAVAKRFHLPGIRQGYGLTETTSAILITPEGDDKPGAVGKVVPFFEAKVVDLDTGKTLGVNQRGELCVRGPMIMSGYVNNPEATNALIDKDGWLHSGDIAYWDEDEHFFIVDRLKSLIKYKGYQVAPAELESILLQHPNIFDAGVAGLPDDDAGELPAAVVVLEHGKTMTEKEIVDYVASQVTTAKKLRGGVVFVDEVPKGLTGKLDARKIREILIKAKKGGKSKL
# Experiment: qHTS profiling assay for firefly luciferase inhibitor/activator using purifed enzyme and Km concentrations of substrates (counterscreen for miR-21 project); further: nearly all actives have a fitted effect of over 55% in size
# Settings: purified FLuc, luminescence inhibition; series mostly up to 57.5 µM
# Outline: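 Biochemical qHTS of compounds, final roughly 60 µM downward over six points, against 10 nM purified firefly luciferase using Km concentrations of substrates (10 uM D-luciferin, 10 uM ATP) in Tris acetate pH 7.5 buffer; luminescence output.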
# Potency means the concentration at half of the fitted maximal effect.
row,Structure (SMILES),Potency
1,C#C[C@]1(O)CC[C@H]2[C@@H]3CCC4=CC(=O)CC[C@@H]4[C@H]3CC[C@@]21CC,inactive
2,COc1ccc(/C=N/Nc2nc3ccccc3c(=O)[nH]2)cc1,6.01 µM (active)
3,COc1cccc(NC(=O)c2nn(C34CC5CC(CC(C5)C3)C4)cc2[N+](=O)[O-])c1,inactive
4,CCc1ccc(C2CC(=O)c3c([nH]c(C(=O)OCc4ccc(C)cc4)c3C)C2)cc1 (stereo not given),inactive
5,CCOC(=O)CSc1nc2ccc(C)cc2[nH]1,16.9 µM (active)
6,O=c1c2c(nc3cc(-c4cccc(Cl)c4)[nH]n13)CCCC2,0.478 µM (active)
7,CCC1CCCCN1C(=O)Nc1cccc(NC(=O)N2CCCCC2CC)c1 (stereo not given),inactive
8,O=C1CCNCCN1[C@H](CO)Cc1ccccc1,inactive
9,Cc1ccc(NC(=O)Nc2cccnc2)cc1,10.7 µM (active)
10,Cc1ccccc1C(=O)O,inactive
11,Cn1c(=O)c2c(-c3cccc(Br)c3)c(C#N)c(N)nc2n(C)c1=O,inactive
12,COc1cc(C(c2c(NC(=O)c3ccco3)sc(C)c2C)N2CCOCC2)cc(OC)c1OC (stereo not given),inactive
13,Cc1cc(C)nc(N/N=C/c2ccc([N+](=O)[O-])o2)n1,inactive
14,CN(C)CCCN(C(=O)c1ccc(S(=O)(=O)N2CCCCCC2)cc1)c1nc2cc3c(cc2s1)OCCO3,inactive
15,C/C(=C\c1ccco1)C1Nc2cccc3cccc(c23)N1,10.7 µM (active)
16,Cc1ccccc1NC(=O)Cn1c(=O)n(CCc2ccccc2)c(=O)c2ccccc21,inactive
17,CCOC(=O)CSc1nnc(NC(=O)c2cccc(S(=O)(=O)N3CCCC3)c2)s1,23.9 µM (active)
18,CCCCC(=O)Nc1ccc2c(c1)OCCO2,21.3 µM (active)
19,Cc1ccc(-n2c(C)cc(/C=C(\C#N)C(=O)NCC3CCCO3)c2C)cc1 (stereo not given),0.675 µM (active)
20,CC(=O)N1CCc2cc(S(=O)(=O)NC(Cc3ccccc3)C(=O)NCc3ccc(C)cc3)ccc21 (stereo not given),inactive
21,COc1ccc(Cn2cc(C(=O)c3ccc(C)cc3)c(=O)c3cc(OC)c(OC)cc32)cc1,inactive
22,Cn1c(=O)oc2cc(S(=O)(=O)CCC(=O)NCCc3ccc(Cl)cc3)ccc21,inactive
23,COC(=O)c1ccc(C(=O)OC)c(NC(=S)N2CCN(c3ccc(F)cc3)CC2)c1,inactive

row,Structure (SMILES),Potency
1,CC(=O)c1cccc(NC(=O)[C@@H](NC(N)=O)C(C)C)c1,inactive
2,O=C(Nc1ccc(F)cc1F)c1cnn(-c2ccc(F)cc2)c1-n1cccc1,inactive
3,CC(=O)Nc1cccc(NC(=O)CSc2cn(CC(=O)N3CCCC3)c3ccccc23)c1,inactive
4,Cc1ccc(S(=O)(=O)Nc2ccc3ncccc3c2)cc1,inactive
5,CC(=O)CCC(=O)c1ccc2ccccc2c1,26.9 µM (active)
6,Cc1nc(NC2=NC(C(=O)Nc3ccc(Cl)cc3)CC(=O)N2)nc2ccccc12 (stereo not given),inactive
7,CC1CCN(S(=O)(=O)c2ccc3c(c2)N(CC(=O)NCCc2ccccc2)C(=O)CO3)CC1,inactive
8,O=c1c2c(ncn1Cc1ccccc1)nc1n2CCC1,inactive
9,Cc1ccccc1N/N=C/c1ccc(N2CCOCC2)cc1,10.7 µM (active)
10,O=C(/C=C/c1ccc(Cl)cc1)N1CCN(c2ccccc2[N+](=O)[O-])CC1,inactive
11,O=C(/C=C/c1ccco1)NC(=S)Nc1ccccc1Br,inactive
12,CCc1ccc(NC(=O)Cn2c(=O)n(CCC(=O)NCc3ccc4c(c3)OCO4)c(=O)c3ccccc32)cc1,inactive
13,CC(=O)c1ccc(OCCN2CCOCC2)cc1,inactive
14,CCC(C(=O)Nc1ccc2c(c1)OCCO2)c1ccccc1 (stereo not given),inactive
15,O=C(Nc1cccnc1)c1cc([N+](=O)[O-])ccc1Cl,inactive
16,O=S(=O)(c1cccc(-c2nnc3n2CCCCC3)c1)N1CCOCC1,inactive
17,COC1=C(N2CCOCC2)C(=O)c2ccccc2C1=O,inactive
18,COc1c(Cl)cc(C(=O)N(Cc2ccccc2F)C2CCS(=O)(=O)C2)cc1Cl (stereo not given),inactive
19,CCOC(=O)c1c(C)oc2nc(C)nc(N3CCN(c4ccc(OC)cc4)CC3)c12,inactive
20,COc1ccccc1N1CC(C(=O)Nc2nnc(SCC(=O)NCC3CCCO3)s2)CC1=O (stereo not given),inactive
21,O=C1C=C(NCCNc2c(F)c(F)c(CO)c(F)c2F)CCC1,inactive
22,C=C(C)CNc1cc(S(=O)(=O)N2CCOCC2)ccc1Oc1ccccc1,inactive
23,N#Cc1nc(-c2cccc3ccccc23)oc1N,inactive

row,Structure (SMILES),Potency
1,COCCCNc1nc2c(-c3cccc(C)c3)nnn2c2ccc(Cl)cc12,inactive
2,CCc1cc(CNC(=O)CC2C(=O)NCCN2CC2CCCCC2)on1 (stereo not given),inactive
3,CC(C)(C)c1ccc(/C=C/C(=O)NC2CCS(=O)(=O)C2)cc1 (stereo not given),inactive
4,NC(=O)CSc1nnc(NC(=O)c2ccc(Br)o2)s1,16.9 µM (active)
5,Cc1noc(C)c1C(=O)Nc1ccccn1,inactive
6,O=C(c1ccc(F)cc1)N1CCCC(c2nc(-c3cccs3)no2)C1 (stereo not given),inactive
7,Cc1csc(NC(=O)C2CCN(S(=O)(=O)c3ccccc3)CC2)n1,inactive
8,CCOC(=O)c1cn(CC)c2cc(F)c(F)cc2c1=O,inactive
9,CN(Cc1ccccc1)C(=O)COc1ccccc1,9.53 µM (active)
10,Cc1c(C(=O)Nc2cccc(Cl)c2)oc2ccc(S(=O)(=O)N3CCOCC3)cc12,inactive
11,CCOc1ccc(CNCc2c(C(=O)O)c(C)n(Cc3cccc(OC)c3)c2C)cc1OC,inactive
12,Cc1nc(SCC(=O)N2CC(=O)Nc3ccccc32)c2c(C)c(C)sc2n1,inactive
13,COc1ccc(C2c3c(oc4ccccc4c3=O)C(=O)N2Cc2ccc3c(c2)OCO3)cc1 (stereo not given),inactive
14,CC[n+]1c(C)n(-c2ccccc2)c2ccc(NC(C)=O)cc21,inactive
15,Cc1ccc(NC(=O)c2csc3c2CCCC3)cc1,4.26 µM (active)
16,O=C(CNC(=O)c1ccccc1F)c1ccc(Br)cc1,2.69 µM (active)
17,Cc1cccc(OCC(=O)Nc2ccc(NC(=O)c3ccco3)c(C)c2)c1,inactive
18,COc1ccccc1C(=O)NC(CCSC)C(=O)NNC(=O)c1csc(N2CCOCC2)n1 (stereo not given),inactive
19,COc1ccccc1OCCNC(=O)C(CCSC)NC(=O)COc1ccccc1 (stereo not given),inactive
20,O=C(Nc1cn(-c2ccccc2)nc1-c1ccccc1)c1ccccc1,15.1 µM (active)
21,O=C(CSc1nc(Nc2ccc(F)c(F)c2)c2ccccc2n1)c1ccc(Cl)cc1,inactive
22,O=c1c2ccccc2ccc2ccc(P(=O)(O)O)cc12,inactive
23,COc1ccc(-c2nc(CN3CCC(C(=O)NCc4ccccc4)CC3)c(C)o2)cc1OC,inactive

row,Structure (SMILES),Potency
1,Cc1ccc(CNC(=O)CCc2c(C)nc3c(c(C)nn3-c3ccccc3)c2C)cc1,inactive
2,Cc1nnsc1C(=O)Nc1cccc(Cl)c1C,inactive
3,CC(=O)N/C(=C/c1ccc(OC(F)F)cc1)C(=O)O,inactive
4,O=C(/C=C/c1ccc(Cl)cc1)Nc1ccc(Br)cn1,inactive
5,Cc1nnsc1C(=O)N/N=C/c1ccccc1Cl,inactive
6,COc1ccc(OC)c(S(=O)(=O)Nc2ccccc2F)c1,inactive
7,CC(C)Cn1cnc2c1c(=O)n(CC(O)c1ccccc1)c(=O)n2CC(C)C (stereo not given),inactive
8,COc1ccc(CCNC2=C(Cl)C(=O)N(Cc3ccccc3)C2=O)cc1OC,inactive
9,Cc1ccc(S(=O)(=O)c2nc(NCCCn3ccnc3)sc2Cl)cc1,inactive
10,Cc1[nH]c2ccccc2c1/C=N\NC(=O)Cn1nnc(-c2ccccc2)n1,inactive
11,Cc1cc2ccccc2n1CCNC(=O)c1ccc(F)cc1,inactive
12,CC(=O)NC1C(Oc2ccc(C)cc2)OC2COC(c3ccco3)OC2C1O (stereo not given),inactive
13,CCN(CC)Cc1cc(C(C)=O)ccc1O,inactive
14,Cc1ccc(CCNC(=O)Cn2c(-c3cccs3)cc3cc(F)ccc32)cc1,inactive
15,O=C(NCCc1ccc(Cl)cc1)c1ccc2nc(CCc3ccccc3)oc2c1,inactive
16,C=CCc1cccc2cc(C(=O)OCC)c(=O)oc12,inactive
17,CCOc1cc(CN2CCN(C(=O)CC(C)C)CC2)ccc1OC,inactive
18,Cc1cc2c(=O)n(CC(=O)NCC(=O)Nc3ccc(C(C)C)cc3)cnc2s1,inactive
19,COc1ccc(NC(=O)CCN2CCN(CCO)CC2)cc1,inactive
20,CN(CC(=O)NCc1ccc2c(c1)OCO2)CC(=O)Nc1ccc(F)c(F)c1F,inactive
21,CCn1cc(C(=O)N(C)Cc2ccccc2)c(=O)c2cc(S(=O)(=O)N3CCCCCC3)ccc21,inactive
22,Cc1ccc2c(=O)c(C(=O)c3ccc(F)cc3)cn(CC(=O)NC3CCCCC3)c2n1,inactive
23,O=C(CNS(=O)(=O)c1ccc2c(c1)OCCCO2)N1CCN(c2ccc(F)cc2)CC1,inactive

row,Structure (SMILES),Potency
1,O=C(CSc1nnc(CN2CCCC2)n1-c1ccc(F)cc1)c1ccc2c(c1)OCO2,inactive
2,COc1ccc(-c2cc(=O)oc3cc(OCC(=O)N(C)C4CCS(=O)(=O)C4)ccc23)cc1 (stereo not given),inactive
3,Cc1noc(NS(=O)(=O)c2ccc(NC(=O)c3oc4ccc(F)cc4c3C)cc2)c1C,15.1 µM (active)
4,CCc1ccc(N2C(=O)CN(S(=O)(=O)CC)CC2(C)C(=O)NC2CCCCC2)cc1 (stereo not given),inactive
5,CCOC(=O)c1cc(OC(=O)c2ccccc2Cl)n(-c2ccccc2)n1,inactive
6,Cc1cc(N(C)C)cc(C)[n+]1[O-],inactive
7,O=C(NCc1ccc(F)cc1)c1ccc(Cn2c(SCc3ccc(F)cc3)nc3cccnc32)cc1,4.78 µM (active)
8,O=C(NCC(c1ccc2c(c1)OCO2)N1CCN(c2ccccc2)CC1)C(=O)Nc1ccccc1F (stereo not given),inactive
9,O=C(O)c1cccc(NC(=O)c2cc(-c3cccc(Cl)c3)nc3ccccc23)c1,16.9 µM (active)
10,COc1ccc(/C=C/C(=O)Nc2ccc(C34CC5CC(CC(O)(C5)C3)C4)cc2)cc1OC,0.601 µM (active)
11,CCc1nc2onc(C)c2c(=O)n1CC(=O)O,inactive
12,CSc1nccc(NC(=O)c2ccc(C(C)(C)C)cc2)n1,1.9 µM (active)
13,CCN(CC(=O)NCCc1ccccc1)S(=O)(=O)c1ccc(C)cc1,inactive
14,CC(=O)O[C@H]1c2ccccc2-c2ccccc2[C@@H]1OC(C)=O,inactive
15,COc1cc(C=O)ccc1Oc1nnnn1-c1ccccc1,inactive
16,COc1ccc(C)cc1Nc1nc(C)nc2c1oc1ccccc12,inactive
17,O=c1[nH]c(CN2CCOCC2)nc2cc(Cl)ccc12,inactive
18,CC(OC(=O)CNC(=O)c1cccc(F)c1)C(=O)NC1CCCCC1C (stereo not given),inactive
19,Cc1cc(Cl)ccc1C(=O)C1CCCN(C(=O)c2nonc2C)C1 (stereo not given),inactive
20,CCOC(=O)c1ccc(NC2=CC(c3ccc(OCC)cc3)N(c3ccc(C(=O)OCC)cc3)C2=O)cc1 (stereo not given),inactive
21,CC(C)(C)OC(=O)N1CCC(c2c(C(=O)N3CCc4ccccc4C3)cnn2-c2ccc(F)cc2)CC1,inactive
22,Cc1cc(C)cc(NC(=O)CCCc2nc(-c3ccccc3Cl)no2)c1,inactive
23,CC(C)C(=O)Nc1ccc(C(=O)NNC(=O)c2cccs2)cc1,inactive
